Results as given in the supplement of paper PMC10498489.
About 330 (14%) of roughly 2,300 compounds showed activity.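 How the source made its calls: active = median modified Z-score above 1.96; inactive = 1.96 or below.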 Only a sample is shown.

What follows are compounds tested on HepG2 Srxn1-GFP reporter cells (+30 nM CDDO-Me) (assay: Srxn1-GFP intensity median modified Z-score relative to plate median; higher = stronger NRF2 / oxidative stress reporter activation, active = hit call of the paper). Details: 10 µM; exposure time: 24h.
In short: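 HepG2 Srxn1-GFP BAC reporter cells (20,000 per well, 96-well plates) were co-exposed to an NRF2 activator at 30 nM and compound at 10 μM (≤0.1% DMSO) for 24 h in three replicate plates. After formaldehyde fixation and Hoechst staining, confocal images were analysed per cell for cytoplasmic GFP, excluding images with under 100 cells. The value is the median over replicates of the per-plate modified Z-score of GFP intensity. Scaling used 1.4826 × median absolute deviation.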
For `CCN(CCO)CCCC(C)N=c1cc[nH]c2cc(Cl)ccc12` (centres undefined) [euspeclibcmpd728], the “Srxn1-GFP intensity median modified Z-score” value was 0.226 (inactive). For `CCCCC(O)c1ccccc1` (centres undefined) [euspeclibcmpd2082], the “Srxn1-GFP intensity median modified Z-score” value was -0.178 (inactive). `COc1cc(OC)c2c(=O)cc(-c3ccccc3)oc2c1` [euspeclibcmpd1677] was tested, and the “Srxn1-GFP intensity median modified Z-score” value was 0.503 (inactive). With `NC(CCC(=O)NC(CS)C(=O)NCC(=O)O)C(=O)O` (centres undefined) [euspeclibcmpd132] the “Srxn1-GFP intensity median modified Z-score” value was 1.19 (inactive). For `COC1(C)CCC2OC2(C)CCC2C1CC2(C)C` (centres undefined) [euspeclibcmpd2008], the “Srxn1-GFP intensity median modified Z-score” value was -0.165 (inactive). `CCCCOc1cc(C(=O)NCCN(CC)CC)c2ccccc2n1` [euspeclibcmpd89] was tested, and the “Srxn1-GFP intensity median modified Z-score” value was 0.582 (inactive). With `C[C@@H]1CC2C3CC=C4CC(=O)C=C[C@]4(C)[C@@]3(F)[C@@H](O)C[C@]2(C)[C@@]1(O)C(=O)COP(=O)(O)O` (some centres undefined) [euspeclibcmpd2420] the “Srxn1-GFP intensity median modified Z-score” value was -0.794 (inactive). For `NCCC(=O)C(O)N[C@@H]1C[C@H](N)[C@@H](O[C@H]2O[C@H](CN)[C@@H](O)[C@H](O)[C@H]2O)[C@H](O)[C@H]1O[C@H]1O[C@H](CO)[C@@H](O)[C@H](N)C1O` (some centres undefined) [euspeclibcmpd967], the “Srxn1-GFP intensity median modified Z-score” value was -0.34 (inactive). With `CC(C)=C1CNC(C(=O)O)C1CC(=O)O` (stereo not drawn) [euspeclibcmpd2009] the “Srxn1-GFP intensity median modified Z-score” value was 0.265 (inactive). In the case of `CO[C@H]1CC(O[C@@H]2/C(C)=C/C[C@@H]3C[C@@H](C[C@]4(CC[C@H](C)[C@@H](C5CCCCC5)O4)O3)OC(=O)C3=CC(C)C(=NO)C4OC/C(=C\C=C\[C@@H]2C)[C@@]34O)O[C@@H](C)C1O` (some centres undefined) [euspeclibcmpd601], the “Srxn1-GFP intensity median modified Z-score” value is reported as 8.72 (active). In the case of `CC(=O)OC1CCC23C(=O)OC45CCC(c6coc(O)c6)C4(C)CCC2C5CCC3(O)C1` (centres undefined) [euspeclibcmpd1387], the “Srxn1-GFP intensity median modified Z-score” value is reported as -1.25 (inactive). With `O=C1C=Cc2c(c(O)c3ccccc3c2O)C1=O` [euspeclibcmpd1683] the “Srxn1-GFP intensity median modified Z-score” value was 0.752 (inactive). In the case of `CCN(CC)CCOC(=O)C1(C2CCCCC2)CCCCC1` [euspeclibcmpd90], the “Srxn1-GFP intensity median modified Z-score” value is reported as 2.86 (active). For `Nc1ccc(NC(=O)c2cc(Cl)ccc2O)c(Cl)c1`, the “Srxn1-GFP intensity median modified Z-score” value was 1.83 (inactive). With `O=C(O)c1cccnc1` [euspeclibcmpd2043] the “Srxn1-GFP intensity median modified Z-score” value was -0.519 (inactive). `CON=C1CN(c2nc3c(cc2F)c(=O)c(C(=O)O)cn3C2CC2)CC1CN` (centres undefined) [euspeclibcmpd871] was tested, and the “Srxn1-GFP intensity median modified Z-score” value was -0.00523 (inactive). `CCCCNc1ccc(C(=O)OCCN(C)C)cc1` [euspeclibcmpd287] was tested, and the “Srxn1-GFP intensity median modified Z-score” value was -0.0522 (inactive). For `CC(=O)N1CCc2cc(C(=O)C(C)Sc3nnc4c(Cl)cc(Cl)cn34)ccc21` (centres undefined), the “Srxn1-GFP intensity median modified Z-score” value was 1.9 (inactive). In the case of `CCN(CC)CCNc1ccc(CO)c2sc3ccccc3c(=O)c12` [euspeclibcmpd550], the “Srxn1-GFP intensity median modified Z-score” value is reported as 13.8 (active). In the case of `COc1cc(O)c(C(=O)c2ccccc2)cc1O` [euspeclibcmpd1987], the “Srxn1-GFP intensity median modified Z-score” value is reported as -0.376 (inactive). `CC1(C)OC(=O)NC1=O` [euspeclibcmpd99] was tested, and the “Srxn1-GFP intensity median modified Z-score” value was 0.00531 (inactive). For `CCCc1nn(C)c2c(=O)nc(-c3cc(S(=O)(=O)N4CCN(C)CC4)ccc3OCC)[nH]c12` [euspeclibcmpd1008], the “Srxn1-GFP intensity median modified Z-score” value was -0.649 (inactive). `COc1ccc(-c2coc3cc(OCC4CC4)ccc3c2=O)cc1` was tested, and the “Srxn1-GFP intensity median modified Z-score” value was 1.64 (inactive). For `CC1=C(C(=O)O)N2C(=O)C(=NC(=O)C(N)C3CC=CCC3)C2SC1` (centres undefined) [euspeclibcmpd49], the “Srxn1-GFP intensity median modified Z-score” value was -0.299 (inactive). `O=Cc1ccccc1O[C@@H]1O[C@H](CO)[C@H](O)[C@@H](O)[C@H]1O` [euspeclibcmpd1574] was tested, and the “Srxn1-GFP intensity median modified Z-score” value was 0.476 (inactive). For `CC(=O)c1c(O)c(C)c(O)c2c1OC1=CC(=O)C(C(C)=O)C(=O)C12C` (centres undefined) [euspeclibcmpd1449], the “Srxn1-GFP intensity median modified Z-score” value was 12.3 (active). In the case of `C[C@H](CC(=O)C1OC1(C)C)[C@@H]1C(=O)C[C@@]2(C)C3=CCC4C(C)(C)[C@@H](O[C@@H]5OC[C@@H](O)[C@H](O)[C@H]5O)CC[C@@]45C[C@@]35[C@@H](O)C[C@]12C` (some centres undefined) [euspeclibcmpd2331], the “Srxn1-GFP intensity median modified Z-score” value is reported as 0.374 (inactive). For `N=c1ncn([C@@H]2O[C@H](CO)[C@@H](O)[C@H]2O)c(=O)[nH]1` [euspeclibcmpd436], the “Srxn1-GFP intensity median modified Z-score” value was 15.1 (active). With `CC(C)C(NC(=O)[C@H](CC(=O)O)NC(=O)[C@H](CCCCN)NC(=O)[C@@H](N)CCCN=C(N)N)C(=O)N[C@@H](Cc1ccc(O)cc1)C(=O)O` (some centres undefined) [euspeclibcmpd1282] the “Srxn1-GFP intensity median modified Z-score” value was -0.1 (inactive). For `CCN(CC)CCOC(=O)C(Cc1cccc2ccccc12)CC1CCCO1` (centres undefined) [euspeclibcmpd577], the “Srxn1-GFP intensity median modified Z-score” value was 3.61 (active). With `Nc1cc(-c2ccncc2)c[nH]c1=O` [euspeclibcmpd524] the “Srxn1-GFP intensity median modified Z-score” value was -0.435 (inactive). With `COc1ccc2oc(-c3ccccc3OC)cc(=O)c2c1` [euspeclibcmpd1670] the “Srxn1-GFP intensity median modified Z-score” value was 3.62 (active). `CCCCCCCCCCCCCCCCC(C(=O)O)C(O)(CC(=O)O)C(=O)O` (stereo not drawn) [euspeclibcmpd1735] was tested, and the “Srxn1-GFP intensity median modified Z-score” value was 3.83 (active). In the case of `O=C(O[C@@H]1Cc2c(O)cc(O)cc2O[C@@H]1c1cc(O)c(O)c(O)c1)c1cc(O)c(O)c(O)c1` [euspeclibcmpd1546], the “Srxn1-GFP intensity median modified Z-score” value is reported as 1.25 (inactive). With `COc1ccc2oc(-c3ccccc3OC)cc(=O)c2c1` the “Srxn1-GFP intensity median modified Z-score” value was 0.553 (inactive). For `CCC(=O)O[C@]1(C(=O)SCF)[C@H](C)CC2C3CC(F)=C4CC(=O)C=C[C@]4(C)C3(F)[C@@H](O)C[C@@]21C` (some centres undefined) [euspeclibcmpd975], the “Srxn1-GFP intensity median modified Z-score” value was -0.942 (inactive). For `C=C(C)[C@H]1C=CC(C(=O)O)CC1` (some centres undefined) [euspeclibcmpd1451], the “Srxn1-GFP intensity median modified Z-score” value was -0.188 (inactive). In the case of `CC(C)COCC(CN(Cc1ccccc1)c1ccccc1)N1CCCC1` (stereo not drawn) [euspeclibcmpd972], the “Srxn1-GFP intensity median modified Z-score” value is reported as -0.387 (inactive). `CCOc1ccc(S(=O)(=O)O)c2cccnc12` [euspeclibcmpd2064] was tested, and the “Srxn1-GFP intensity median modified Z-score” value was 0.0425 (inactive). In the case of `N=c1[nH]c(=N)c2nc(-c3ccccc3)c(=N)[nH]c2[nH]1` [euspeclibcmpd304], the “Srxn1-GFP intensity median modified Z-score” value is reported as -0.346 (inactive). In the case of `CCCCCN(C)CCC(O)(P(=O)(O)O)P(=O)(O)O` [euspeclibcmpd2308], the “Srxn1-GFP intensity median modified Z-score” value is reported as -0.118 (inactive). In the case of `Cc1ccc2[nH]c3c(c2c1)CC(Nc1ccc(CCC(=O)N2CCCC2)cc1)CC3` (centres undefined), the “Srxn1-GFP intensity median modified Z-score” value is reported as 4.66 (active). For `Cc1ccc2c(Cl)cc(Cl)c(O)c2n1` [euspeclibcmpd1014], the “Srxn1-GFP intensity median modified Z-score” value was -0.191 (inactive). For `O=c1cc(-c2ccc(O)cc2)oc2ccc(O)cc12` [euspeclibcmpd1816], the “Srxn1-GFP intensity median modified Z-score” value was 1.7 (inactive).
